The source of these data is the supplement of paper PMC11402862.

The test system of this experiment is PPARalpha LBD (GAL4 fusion). The experiment is described as follows: luciferase reporter transactivation, fold of solvent control; higher = stronger receptor activation. Particulars: HEK293T, exposure time: 24 h. The method, then:
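HEK293T cells were transiently transfected with a GAL4-DBD fused to the ligand-binding domain of a human nuclear receptor (PPARα, PPARγ, PPARδ, FXR, LXRα, PXR, RARα or CAR), the GAL4-(UAS)5-TK firefly luciferase reporter and a Renilla luciferase normalisation plasmid. Cells were exposed to compound for 24 h in 0.5% DMSO. Firefly/Renilla luciferase was expressed as fold of the solvent control (=1). Values are the mean of 2-3 biological replicates; receptor agonists were used as positive controls.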
On the technique in general: Reporter assays use an easily measured gene product as a stand-in for the process of interest.

The structures appear in SMILES notation.

As for `O=C(O)C(F)(F)C(F)(F)C(F)(F)C(F)(F)F` [perfluoropentanoic acid], the luciferase reporter transactivation by setting is: (concentration: 1 µM) 1.14; (concentration: 5 µM) 1.05; (concentration: 10 µM) 1.12; (concentration: 25 µM) 1.18; (concentration: 50 µM) 1.15; (concentration: 100 µM) 1.31. The luciferase reporter transactivation is 1.35 (concentration: 250 µM) and 1.58 (concentration: 500 µM).
Consider `O=S(=O)(O)CCC(F)(F)C(F)(F)C(F)(F)C(F)(F)C(F)(F)C(F)(F)C(F)(F)C(F)(F)F` [8:2 fluorotelomer sulfonic acid], for which the luciferase reporter transactivation came out at 1.07 (concentration: 1 µM); 1.09 (concentration: 5 µM); 1.18 (concentration: 10 µM); 1.29 (concentration: 25 µM); 1.33 (concentration: 50 µM); 1.97 (concentration: 100 µM). Moreover, the luciferase reporter transactivation runs as follows: (concentration: 250 µM) 1.6; (concentration: 500 µM) 1.31.
With `OCCC(F)(F)C(F)(F)C(F)(F)C(F)(F)C(F)(F)C(F)(F)F` [6:2 fluorotelomer alcohol], the luciferase reporter transactivation is, setting by setting: (concentration: 1 µM) 0.709; (concentration: 5 µM) 0.741; (concentration: 10 µM) 0.818; (concentration: 25 µM) 0.925; (concentration: 50 µM) 0.748; (concentration: 100 µM) 0.765. Also, the luciferase reporter transactivation turned out to be 0.656 (concentration: 250 µM) and 0.825 (concentration: 500 µM).
Turning to `O=S(=O)(O)CCC(F)(F)C(F)(F)C(F)(F)C(F)(F)C(F)(F)C(F)(F)F` [6:2 fluorotelomer sulfonic acid], the luciferase reporter transactivation is, setting by setting: (concentration: 1 µM) 1.06; (concentration: 5 µM) 0.983; (concentration: 10 µM) 1.08; (concentration: 25 µM) 1.08; (concentration: 50 µM) 1.13; (concentration: 100 µM) 1.78.
Turning to `CC(C)(Sc1ccc(CCN(CCCCC2CCCCC2)C(=O)NC2CCCCC2)cc1)C(=O)O`, the luciferase reporter transactivation (concentration: 1 µM) was determined as 46.
